# Experimental data reported in PubChem BioAssay (NCATS).
# Values joined by “and” are separate entries in the source; they are usually repeats but may differ in a detail not shown here. Equal entries are not always repeated. Inconclusive results are not listed. A call without a number means that no potency is given here. Some structures have more than one record in an assay (separate samples or runs), and their calls can disagree. Active and inactive are the calls of the source. Calls come from the whole dose curve; as a rule, active = well fitted curve in the direction sought with a large enough effect; inconclusive = small, poorly fitted or top-dose-only effect, or another doubt; inactive = no such curve, though single readings can be large; an effect the other way counts as inactive or inconclusive.
# Assay: qHTS of pediatric cancer cell lines to identify multiple opportunities for drug repurposing: Primary screen for NB1643 cells (AID 1347099); note: nearly all actives have a fitted effect of over 50% in size
# Settings: NB1643 neuroblastoma viability, CellTiter-Glo luminescence, 48 h; series mostly up to 46 µM
# Summary of the method: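 ATP-based luminescence (CellTiter-Glo) quantifies viability after a 48-hour exposure. Compounds are dosed across 8 or 11 final concentrations; DMSO and 2.3 µM bortezomib serve as controls.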
# Potency is the fitted concentration of half-maximal effect.
Compound,Potency,"activity change, negative = cytotoxic"
CC1(C)NC(=O)N(c2ccc([N+](=O)[O-])c(C(F)(F)F)c2)C1=O,inactive,–
CC(C)(S)[C@@H](N)C(=O)O,inactive,–
Cc1ncc([N+](=O)[O-])n1CC(C)O (stereo not drawn),inactive,–
COc1cc2c(cc1OC)C1CC(=O)C(CC(C)C)CN1CC2 (stereo not drawn),inactive,–
NS(=O)(=O)c1cc(C(=O)O)c(NCc2ccco2)cc1Cl,inactive,–
Cc1cc(=O)oc2cc(O)ccc12,inactive,–
CNC[C@@H](O)[C@@H](O)[C@H](O)[C@H](O)CO,inactive,–
CCOC(=O)c1c(C)n(C)c2ccc(O)cc12,inactive,–
CC1Cc2ccccc2N1NC(=O)c1ccc(Cl)c(S(N)(=O)=O)c1 (stereo not drawn),inactive,–
O=C(OC1C[C@H]2CC[C@@H](C1)[N+]21CCCC1)C(O)(c1ccccc1)c1ccccc1 (stereo partly drawn),10.5 µM (active),–
NNc1nncc2ccccc12,inactive,–
Oc1ccc(OCc2ccccc2)cc1,inactive,–
Cc1cc(C2CCCCC2)n(O)c(=O)c1,11.9 µM (active) and 20.9 µM (active),–
COc1ccc2cc([C@H](C)C(=O)O)ccc2c1,inactive,–
Nc1ncn([C@H]2C[C@H](O)[C@@H](CO)O2)c(=O)n1,inactive,–
COc1c2occc2cc2ccc(=O)oc12,inactive,–

Compound,Potency,"activity change, negative = cytotoxic"
CCCCCCCCCCCCCCCCCCCCCCO,inactive,–
O=C(NOCC1CC1)c1ccc(F)c(F)c1Nc1ccc(I)cc1Cl,16.6 µM (active),–
Cc1nc2n(c(=O)c1CCN1CCC(c3noc4cc(F)ccc34)CC1)CCCC2,inactive,–
N=C(N)c1ccc2cc(OC(=O)c3ccc(N=C(N)N)cc3)ccc2c1,inactive,–
CCN(CCO)CCCC(C)Nc1ccnc2cc(Cl)ccc12 (stereo not drawn),–,19.4% [at 4.84 µM] (inactive)
CCN(CC)C(=S)SSC(=S)N(CC)CC,83.3 nM (active) and 124 nM (active) and 668 nM (active),–
NC(=O)Cc1cccc(C(=O)c2ccccc2)c1N,inactive,–
Cc1ccc(NC(=O)c2ccc(CN3CCN(C)CC3)cc2)cc1Nc1nccc(-c2cccnc2)n1,inactive,–
O=C(O)c1cn(-c2ccc(F)cc2)c2cc(N3CCNCC3)c(F)cc2c1=O,inactive,–
CN1C(C(=O)Nc2ccccn2)=C(O)c2sccc2S1(=O)=O,inactive,–
Cc1cc2c(s1)Nc1ccccc1N=C2N1CCN(C)CC1,inactive,–
COc1cc(OC)c(C(=O)CCCN2CCCC2)c(OC)c1,inactive,–
CC1=C(C(=O)O)N2C(=O)[C@@H](NC(=O)[C@H](N)C3=CCC=CC3)[C@H]2SC1,inactive,–
Nc1cc(C(Cl)=C(Cl)Cl)c(S(N)(=O)=O)cc1S(N)(=O)=O,inactive,–
Nc1ccc(S(N)(=O)=O)cc1,inactive,–
Clc1ccc2c(N3CCN(CCCN4CCN(c5ccnc6cc(Cl)ccc56)CC4)CC3)ccnc2c1,inactive,–

# Assay: qHTS of pediatric cancer cell lines to identify multiple opportunities for drug repurposing: Primary screen for LAN-5 cells (AID 1347100)
# Settings: LAN-5 neuroblastoma viability, CellTiter-Glo luminescence, 48 h; series mostly up to 46 µM
# Summary of the method: (§1)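 Cells (500-1,000/well) rested 5 h, then received compounds for 48 h; metabolically active cells were measured by CellTiter-Glo luminescence. Final concentrations spanned up to 46 µM (MIPE, 11-point) or 0.59 nM-46 µM (NPC, 8-point) in primary screens, 11-point in follow-ups.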
Compound,Potency,"activity change, negative = cytotoxic"
COC(=O)C1=C(C)NC(C)=C(C(=O)OC(C)C)C1c1cccc2nonc12 (stereo not drawn),inactive,–
Cc1ncc([N+](=O)[O-])n1CC(C)O (stereo not drawn),inactive,–
COc1cc2c(cc1OC)C1CC(=O)C(CC(C)C)CN1CC2 (stereo not drawn),inactive,–
NS(=O)(=O)c1cc(C(=O)O)c(NCc2ccco2)cc1Cl,inactive,–
Cc1cc(=O)oc2cc(O)ccc12,inactive,–
CNC[C@@H](O)[C@@H](O)[C@H](O)[C@H](O)CO,inactive,–
CCOc1cc(CC(=O)N[C@@H](CC(C)C)c2ccccc2N2CCCCC2)ccc1C(=O)O,inactive,–
O=C(OC1C[C@H]2CC[C@@H](C1)[N+]21CCCC1)C(O)(c1ccccc1)c1ccccc1 (stereo partly drawn),inactive,–
Oc1ccc(OCc2ccccc2)cc1,inactive,–
COc1ccc2cc([C@H](C)C(=O)O)ccc2c1,inactive,–
Nc1ncn([C@H]2C[C@H](O)[C@@H](CO)O2)c(=O)n1,inactive,–
C[Se]CCC(N)C(=O)O (stereo not drawn),inactive,–
CC1(C)C(=O)N(CCN2CCC(C(=O)c3ccc(F)cc3)CC2)c2ccccc21,inactive,–
O=C(NOCC1CC1)c1ccc(F)c(F)c1Nc1ccc(I)cc1Cl,16.8 µM (active) and 16.6 µM (active),–
N=C(N)c1ccc2cc(OC(=O)c3ccc(N=C(N)N)cc3)ccc2c1,inactive,–
CCN(CCO)CCCC(C)Nc1ccnc2cc(Cl)ccc12 (stereo not drawn),3.72 µM (active),22.8% [at 4.84 µM] (inactive)
CCN(CC)C(=S)SSC(=S)N(CC)CC,23.5 nM (active) and 39.4 nM (active),–
Cc1ccc(NC(=O)c2ccc(CN3CCN(C)CC3)cc2)cc1Nc1nccc(-c2cccnc2)n1,inactive,–
O=C(O)c1cn(-c2ccc(F)cc2)c2cc(N3CCNCC3)c(F)cc2c1=O,inactive,–
CN1C(C(=O)Nc2ccccn2)=C(O)c2sccc2S1(=O)=O,inactive,–
CC1=C(C(=O)O)N2C(=O)[C@@H](NC(=O)[C@H](N)C3=CCC=CC3)[C@H]2SC1,inactive,–
Clc1ccc2c(N3CCN(CCCN4CCN(c5ccnc6cc(Cl)ccc56)CC4)CC3)ccnc2c1,inactive,–

# Assay: qHTS of pediatric cancer cell lines to identify multiple opportunities for drug repurposing: Primary screen for BT-12 cells (AID 1347101); note: nearly all actives have a fitted effect of over 25% in size
# Settings: BT-12 viability, CellTiter-Glo luminescence, 48 h; series mostly up to 57.3 µM
# Summary of the method: as §1
row,Compound,Potency
1,COC(=O)C1=C(C)NC(C)=C(C(=O)OC(C)C)C1c1cccc2nonc12 (stereo not drawn),inactive
2,CC(C)(S)[C@@H](N)C(=O)O,inactive
3,Cc1ncc([N+](=O)[O-])n1CC(C)O (stereo not drawn),inactive
4,COc1cc2c(cc1OC)C1CC(=O)C(CC(C)C)CN1CC2 (stereo not drawn),inactive
5,NS(=O)(=O)c1cc(C(=O)O)c(NCc2ccco2)cc1Cl,inactive
6,Cc1cc(=O)oc2cc(O)ccc12,inactive
7,CNC[C@@H](O)[C@@H](O)[C@H](O)[C@H](O)CO,inactive
8,c1cnc2cc3c(cc2n1)C1CNCC3C1,inactive
9,CCOC(=O)c1c(C)n(C)c2ccc(O)cc12,inactive
10,CCOc1cc(CC(=O)N[C@@H](CC(C)C)c2ccccc2N2CCCCC2)ccc1C(=O)O,inactive
11,CC1Cc2ccccc2N1NC(=O)c1ccc(Cl)c(S(N)(=O)=O)c1 (stereo not drawn),inactive
12,O=C(OC1C[C@H]2CC[C@@H](C1)[N+]21CCCC1)C(O)(c1ccccc1)c1ccccc1 (stereo partly drawn),inactive
13,NNc1nncc2ccccc12,inactive
14,Oc1ccc(OCc2ccccc2)cc1,inactive
15,Cc1cc(C2CCCCC2)n(O)c(=O)c1,6.92 µM (active) and 17.2 µM (active)
16,COc1ccc2cc([C@H](C)C(=O)O)ccc2c1,inactive
17,Nc1ncn([C@H]2C[C@H](O)[C@@H](CO)O2)c(=O)n1,inactive

row,Compound,Potency
1,COc1c2occc2cc2ccc(=O)oc12,inactive
2,C[Se]CCC(N)C(=O)O (stereo not drawn),inactive
3,CCCCCCCCCCCCCCCCCCCCCCO,inactive
4,O=C(NOCC1CC1)c1ccc(F)c(F)c1Nc1ccc(I)cc1Cl,27.6 µM (active) and 24.3 µM (active)
5,Cc1nc2n(c(=O)c1CCN1CCC(c3noc4cc(F)ccc34)CC1)CCCC2,inactive
6,CCN(CCO)CCCC(C)Nc1ccnc2cc(Cl)ccc12 (stereo not drawn),inactive
7,CCN(CC)C(=S)SSC(=S)N(CC)CC,15.3 nM (active) and 72.7 nM (active) and 174 nM (active)
8,NC(=O)Cc1cccc(C(=O)c2ccccc2)c1N,inactive
9,O=C(O)c1cn(-c2ccc(F)cc2)c2cc(N3CCNCC3)c(F)cc2c1=O,inactive
10,CN1C(C(=O)Nc2ccccn2)=C(O)c2sccc2S1(=O)=O,inactive
11,Cc1cc2c(s1)Nc1ccccc1N=C2N1CCN(C)CC1,inactive
12,COc1cc(OC)c(C(=O)CCCN2CCCC2)c(OC)c1,inactive
13,CC1=C(C(=O)O)N2C(=O)[C@@H](NC(=O)[C@H](N)C3=CCC=CC3)[C@H]2SC1,inactive
14,Nc1cc(C(Cl)=C(Cl)Cl)c(S(N)(=O)=O)cc1S(N)(=O)=O,inactive
15,Nc1ccc(S(N)(=O)=O)cc1,inactive
16,Clc1ccc2c(N3CCN(CCCN4CCN(c5ccnc6cc(Cl)ccc56)CC4)CC3)ccnc2c1,inactive
